A selection: hits, their analogues and other compounds. The true share with any hit is near 11%.
AmpC no deterg – blocks E. coli AmpC beta-lactamase in detergent-free assay; P00811; AmpC nitrocefin hydrolysis, absorbance 480 nm, 0.0001% Triton; Potency, µM (titrated, usually from 57.1 µM), for inactives: top-dose activity change, negative = inhibition, usual class: inhibitors; 330,000 tested, 0.52% active; AID 485341;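 further: plate controls were no compound for no effect and no enzyme for full effect; nearly all actives have a fitted effect of over 20% in size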
Target sequence (P00811 whole entry, looked up): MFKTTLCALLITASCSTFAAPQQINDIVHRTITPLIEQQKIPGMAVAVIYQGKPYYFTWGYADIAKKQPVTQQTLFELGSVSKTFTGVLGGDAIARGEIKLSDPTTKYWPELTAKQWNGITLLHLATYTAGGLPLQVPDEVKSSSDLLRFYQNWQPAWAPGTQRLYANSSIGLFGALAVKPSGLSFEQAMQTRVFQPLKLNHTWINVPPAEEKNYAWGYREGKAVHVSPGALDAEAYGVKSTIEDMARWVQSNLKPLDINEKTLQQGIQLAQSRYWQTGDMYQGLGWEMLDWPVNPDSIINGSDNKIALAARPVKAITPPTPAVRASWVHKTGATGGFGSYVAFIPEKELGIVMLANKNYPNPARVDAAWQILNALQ
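AmpC (5.3 nM in the dispensed reagent) in 20 mM phosphate pH 7.0 with 0.01% (detergent screen) or 0.0001% Triton X-100 was preincubated with compounds for 15 min at room temperature. Nitrocefin was then added from an 800 uM solution, and hydrolysis was followed at 480 nm.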
AmpC detergent – blocks E. coli AmpC beta-lactamase in detergent assay; P00811; AmpC hydrolysis of nitrocefin, absorbance 480 nm, 0.01% Triton; Potency, µM (series often up to 114 µM), without a hit: top-dose activity change, negative = inhibition, hits mostly inhibitors; 370,000 tested, 0.041% active;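 further: 0% = no-compound wells and -100% = no-enzyme wells; nearly all actives have a fitted effect of over 25% in size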
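20 mM phosphate pH 7.0 + 0.01% (detergent screen) or 0.0001% Triton X-100; 5.3 nM AmpC reagent; cpd preinc 15 min RT; nitrocefin (800 uM stock) to start; A480 q20 s × 4 min; Activity was normalised to no-enzyme and no-compound control wells.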
Pf growth 48h – P. falciparum growth inhibition at 48 hours (one generation). P. falciparum luciferase growth in erythrocytes, 48 h. AID 504832. Potency, µM (highest dose often 28.7 µM), inactives show at the highest dose activity change, negative = inhibition, actives largely listed as inhibitors. 310,000 tested, 5.9% active
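Firefly luciferase activity from engineered P. falciparum reports growth; inhibitors lower the luminescent signal. Cultures contained 2% hematocrit erythrocytes at 0.1% final parasitemia.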
Pf growth 96h – inhibits malaria parasite growth, 96 h | 320,000 tested, 6.9% active | Potency, µM (series often up to 28.7 µM), for the others: at the top dose activity change, negative = inhibition, actives largely listed as inhibitors | P. falciparum luciferase reporter growth, 96 h | AID 504834
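Erythrocytes infected with luciferase-expressing P. falciparum were dispensed at 2% hematocrit and 0.05% parasitemia (final), then incubated with compounds 96 hours at 37 C in 5% CO2. Luminescence after detection reagent addition reported growth.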
AMA1-RON2 inh – inhibitors of Plasmodium falciparum AMA1-RON2 interaction. AlphaScreen AMA1-biotinylated RON2 peptide binding. Potency, µM (highest dose often 58.2 µM), without a hit: top-dose activity change, negative = inhibition, most hits filed as inhibitors. 360,000 tested, 0.2% active. AID 720542;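 further: 0% = vehicle wells and -100% = peptide control; nearly all actives have a fitted effect of over 45% in size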
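AMA1 (3D7) with his tag at 25 nM final met compounds first, then biotinylated RON2 peptide at 25 nM; detection used donor plus acceptor beads, 10 µg/mL apiece, read by AlphaScreen after 30 min at room temperature.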
HCV inh – inhibitors of hepatitis C virus infection; Potency, µM (highest dose often 41.8 µM), without a hit: at the top dose activity change, negative = inhibition, usual class: inhibitors; Huh7.5.1 HCVcc-Cre infection, luciferase reporter, 44 h; AID 651820; 340,000 tested, 3.4% active
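Antiviral activity was scored by luciferase reporter output from cells infected with HCVcc-Cre (~0.5 moi) in presence of compound, 44 h infection period, cells seeded 1,000/well 4 h prior.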
* = called active by the depositor; [ ] = another dose, or the depositor's remark. The call rests on the fitted dose curve; in most records, active means well fitted curve in the direction sought with a large enough effect; inconclusive means small, poorly fitted or top-dose-only effect, or another doubt; inactive means no such curve, though single readings can be large; an effect the other way counts as inactive or inconclusive. Unless noted, on the % scale 0 is the no-effect control and ±100 the full control effect; potency means the concentration at half of the fitted maximal effect.

Screening COc1ccc(C(=O)Nc2cccc(OC)c2)cc1 returned AmpC no deterg -22%, AmpC detergent 0%, Pf growth 96h 12%, AMA1-RON2 inh 8% and HCV inh -5%.
For Cc1nnc(N2CCN(c3ccc(Cl)cc3)CC2)c2c1nnn2Cc1ccc(F)cc1 the results were AmpC detergent 17%.
`CCSc1nc2sc3c(c2c(=O)n1-c1ccccc1C)CCN(C)C3` gave AmpC no deterg 35%, AmpC detergent -11%, Pf growth 48h 5.2µM*, Pf growth 96h 1.5µM*, AMA1-RON2 inh -5% and HCV inh inconclusive.
CCN1C(=O)[C@H]2[C@@H](c3ccc(-c4ccccc4)c(OC)c3)N[C@@](CC(C)C)(C(=O)OC)[C@H]2C1=O was read as AmpC no deterg 172%, AMA1-RON2 inh -4% and HCV inh inconclusive.
`CCc1ccc(NC(=O)C2CCN(S(=O)(=O)c3ccc4c(c3)CC(C)N4C(C)=O)CC2)cc1` (centres undefined) gave AmpC no deterg 78%, AmpC detergent 6%, Pf growth 48h inconclusive, Pf growth 96h inconclusive, AMA1-RON2 inh -9% and HCV inh 2.8µM*.
`CCOc1ccc2cc(-c3nnc(Nc4ccccc4F)s3)c(=O)oc2c1` gave AmpC detergent 2%.
C/C(CC(=O)Nc1ccccc1Br)=N\NC(=O)C(=O)N1CCCC1 was read as AmpC no deterg 41%, AmpC detergent -3%, Pf growth 48h 9%, Pf growth 96h 10µM*, AMA1-RON2 inh 79% and HCV inh -17%.
`CCOC(=O)c1c(-c2ccccc2)oc2ccc(O)c(CN3CCN(C)CC3)c12` gave AmpC no deterg 329%, AmpC detergent 2%, Pf growth 48h 3.7µM*, Pf growth 96h 3.3µM*, AMA1-RON2 inh -7% and HCV inh 13µM*.
For O=C(C[C@@H]1C/C=C\C[C@@H](NC(=O)OCC2c3ccccc3-c3ccccc32)C(=O)OC[C@@H](Cc2ccccc2)NC1=O)NCCO the results were AmpC no deterg 156%, AMA1-RON2 inh -5% and HCV inh 2µM*.
`Cc1nonc1OC(C)CNc1ccc([N+](=O)[O-])cc1` (centres undefined) gave AmpC no deterg 0%, AmpC detergent -6%, Pf growth 48h 3.7µM*, Pf growth 96h 24%, AMA1-RON2 inh -7% and HCV inh -28%.
`Cc1ccc(-n2ncc3c2CC(C)(C)CC3NC(=O)c2ccccn2)cc1` (centres undefined) gave AmpC no deterg 92%, AmpC detergent -9%, Pf growth 48h -19%, Pf growth 96h 15µM*, AMA1-RON2 inh -3% and HCV inh inconclusive.
For O=C(COc1ccccc1Cl)Nc1cccc(S(=O)(=O)N2CCCC2)c1 the results were AmpC no deterg -21%, AmpC detergent -5%, Pf growth 48h inconclusive, Pf growth 96h inconclusive, AMA1-RON2 inh 3% and HCV inh 10µM*.
Cn1c(N)c(C(=O)COC(=O)c2ccc3c(c2)OCCO3)c(=O)n(C)c1=O was read as AmpC no deterg -15%, AmpC detergent -8%, Pf growth 48h 26%, Pf growth 96h 0%, AMA1-RON2 inh -5% and HCV inh -3%.
`Cc1nn(-c2ccccc2)c(N2CCCC2)c1/C=N/NC(=S)Nc1ccc(F)cc1` gave AMA1-RON2 inh 63% and HCV inh inconclusive.
`O=C(CCOc1ccccc1)N(Cc1cccnc1)c1nc2ccc(F)cc2s1` gave AmpC detergent 3%.
c1nc(N2CCCCC2)c2[nH]cnc2n1 was read as AmpC no deterg -8%, AmpC detergent -13%, Pf growth 48h -8%, Pf growth 96h 13µM*, AMA1-RON2 inh 0% and HCV inh -2%.

High-throughput results from PubChem BioAssay.
